# Bioassay records: PubChem, National Center for Advancing Translational Sciences (NCATS)
# RE007 growth inh: less growth of the S. pombe RE007 Vpr strain; S. pombe RE007 Vpr strain, BacTiter-Glo ATP luminescence, 24 h; Potency, µM (series often up to 92.2 µM), for inactives: top-dose activity change, negative = less growth, most hits filed as inhibitors; 0.21% of 360,000 active; AID 651644; active = well fitted falling curve with a large enough effect; inconclusive = small, poorly fitted or top-dose-only effect; inactive = no such curve, though single readings can be large or run the other way; note: nearly all actives have a fitted effect of over 50% in size
#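 Fission yeast strain RE007, carrying one chromosomally integrated HIV-1 vpr copy, was seeded at OD 0.01 in PMG+AL medium with 23 nL pinned compound. After 24 h at 30 °C and 99% humidity, viability was read by BacTiter-Glo luminescence.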
# Sm TGR block: S. mansoni TGR enzyme inhibition; Potency, µM (doses to about 114 µM), inactives show top-dose activity change, negative = inhibition, actives largely listed as inhibitors; purified TGR, DTNB reduction, TNB absorbance 405 nm; 3% of 360,000 active; AID 485364; Q962Y6; note: nearly all actives have a fitted effect of over 60% in size
#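 TGR 20 nM + NADPH 100 uM (dispensed conc.), cpd preinc 15 min RT; start with NADPH (500 uM addition) then DTNB (15 mM addition). Kinetic TNB absorbance, 405 nm filter. Four-parameter Hill fit across titration.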
# Tb PYK inh: blocks Trypanosoma brucei pyruvate kinase | TbPYK enzyme, Kinase-Glo Plus ATP luminescence, 45 min | Potency, µM (highest dose often 76.8 µM), inactives show top-dose activity, negative = inhibition, most hits filed as inhibitors | 0.12% of 410,000 active; note: nearly all actives have a fitted effect of over 50% in size
#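 Quantitative HTS: titrated library compounds versus trypanosomal pyruvate kinase in TEA buffer (pH 7.2) containing KCl, MgCl2, BSA and Tween-20. Reactions were initiated with ADP, 130 uM final. Kinase-Glo Plus luminescence was read after 45 min at RT.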
# LmPK inh: inhibitors of Leishmania mexicana pyruvate kinase; Q27686; purified LmPK, Kinase-Glo ATP luminescence, 1 h; Potency, µM (highest dose often 57.5 µM), without a hit: at the top dose activity change, negative = inhibition, usual class: inhibitors; 0.37% of 290,000 active; AID 1721
# Target sequence (Q27686 whole entry, looked up): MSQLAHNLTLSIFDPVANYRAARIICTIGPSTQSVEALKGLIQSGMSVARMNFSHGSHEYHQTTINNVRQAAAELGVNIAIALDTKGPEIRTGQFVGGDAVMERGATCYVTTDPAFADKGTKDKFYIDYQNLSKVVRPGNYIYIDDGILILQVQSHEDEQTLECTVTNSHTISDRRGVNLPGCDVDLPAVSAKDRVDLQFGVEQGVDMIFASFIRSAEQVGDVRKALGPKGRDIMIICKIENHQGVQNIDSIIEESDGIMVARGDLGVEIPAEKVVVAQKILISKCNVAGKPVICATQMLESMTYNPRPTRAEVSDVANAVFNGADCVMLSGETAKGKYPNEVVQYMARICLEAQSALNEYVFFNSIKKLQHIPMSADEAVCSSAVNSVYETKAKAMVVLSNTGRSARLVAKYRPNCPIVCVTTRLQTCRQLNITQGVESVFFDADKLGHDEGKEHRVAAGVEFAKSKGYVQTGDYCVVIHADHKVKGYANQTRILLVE
#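 ATP generated from ADP (0.1 mM) and PEP (0.5 mM) by 0.1 nM LmPK over 1 h at room temperature (pH 7.2 imidazole buffer) was detected by coupled luciferase luminescence. Values were normalized to uninhibited and no-enzyme wells.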
# Active calls of the source: *; ? = inconclusive; . = not tested or not shown; [ ] = dose if it differs, or a comment. In the library only some 3% were active in any assay of this set; here they are far more common. Unless noted, calls come from the whole dose curve; as a rule, active = well fitted curve in the direction sought with a large enough effect; inconclusive = small, poorly fitted or top-dose-only effect, or another doubt; inactive = no such curve, though single readings can be large; an effect the other way counts as inactive or inconclusive. % is set by controls: 0 for no effect and ±100 for the full control effect; potency is the fitted concentration of half-maximal effect.
SMILES,RE007 growth inh,Sm TGR block,Tb PYK inh,LmPK inh
Cc1cccc(NC(=O)CCc2ccc(C)o2)c1,-3.5%,35.5µM*,-30.6%,-2.9%
CCOC(=O)c1cc(S(=O)(=O)Nc2ccc(OC)cc2OC)cn1C,10.4%,56.2µM*,-1.2%,-3.6%
O=C(COC(=O)c1cc(-c2ccco2)nc2ccccc12)NCc1ccccc1,2.5%,?,-6.6%,3.3%
COc1ccc(-c2nc3scc(CCNS(=O)(=O)c4ccc(F)c(C(F)(F)F)c4)n3n2)cc1OC,.,-2.5%,8.7%,.
CCN1CCN(Cc2c(O)ccc3oc(C)c(C(=O)Nc4cccc(C(F)(F)F)c4)c23)CC1,.,4.0%,3.6%,.
CC(C)C1Cc2c(C#N)c(N)sc(=S)c2CO1 (stereo not drawn),-0.6%,10µM*,-12.9%,14.4%
CCOC(=O)Cc1csc(NC(=O)NC2(C(F)(F)F)Oc3ccc(Cl)cc3O2)n1 (stereo not drawn),6.9%,?,-10.4%,16.8%
Cc1cc(C(=O)N/N=C/c2ccc3c(c2)OCO3)c(C)o1,?,0.0%,3.8%,14.1µM*
CNc1oc(-c2ccccc2F)nc1S(=O)(=O)c1ccc(C)cc1,5.7%,14.1µM*,-7.1%,0.2%
COc1ccc(C2C=C(c3ccccc3)Nc3ncnn32)cc1 (stereo not drawn),-2.5%,31.6µM*,-13.3%,1.0%
CCOC(=O)c1ccc(Nc2nc3nonc3nc2Nc2cccc(C)c2C)cc1,.,1.6%,8.5%,.
Cc1cc(C)nc(-n2nc(C)cc2NC(=O)CN2CCCC(C)C2)n1 (stereo not drawn),-11.2%,25.1µM*,-16.5%,5.4%
NC(CS)C(=O)O (stereo not drawn),.,.,-2.7%,.
Oc1c(Br)cc(Br)cc1/C=N/c1nccs1,?,3.98µM*,-5.1%,.
O=C(CSc1nnc(SCc2ccccc2)s1)N/N=C/C=C/c1ccco1,6.6%,39.8µM*,-1.2%,1.5%
CCCSc1nnc(NC(=O)Nc2ccc(F)cc2)s1,1.2%,89.1µM*,0.2%,-3.9%
COc1ccc(NC(=O)c2c(C(=O)Nc3ccccc3)sc3nc(C)cc(=O)n23)cc1,.,-30.8%,-11.9%,.
O=C(N/N=C/c1ccc2c(c1)OCO2)c1cc(-c2ccco2)nc2ccccc12,-5.5%,-19.7%,-2.7%,.
CCOC(=O)C1CCCN(C2CC(=O)N(c3cccc(C(F)(F)F)c3)C2=O)C1 (stereo not drawn),8.91µM*,?,5.0%,-1.6%
NS(=O)(=O)c1ccc2c(c1)C(=NO)c1cc(S(N)(=O)=O)ccc1-2,-0.8%,2.9%,-4.9%,0.8%
CCS(=O)(=O)N1CC(=O)N(c2cccc(C)c2C)C(C)(C(=O)NC2CCCCC2)C1 (stereo not drawn),.,2.8%,3.3%[15.4 µM],.
COc1ccc(S(=O)(=O)N2CCOCC2)cc1NC(=O)CSc1nnc2n1CCCCC2,4.8%,.,-2.0%,.
Cc1nc(N2CCOCC2)c2c(C(=O)N3CCN(c4cc(Cl)ccc4C)CC3)c(C)oc2n1,.,1.1%,-2.2%,.
CCC(=O)Nc1cccc(NC(=S)NC(=O)c2ccccc2Cl)c1,7.2%,?,2.1%,-0.5%
COC(=O)N1C(=O)[C@](c2ccsc2)(C(C)C)N1C(=O)OC,-2.8%,31.6µM*,-8.3%,-0.1%
SMILES,RE007 growth inh,Sm TGR block,Tb PYK inh,LmPK inh
COc1ccc2nc(-c3ccccc3)[nH]c2c1,?,1.4%,-21.6%,15.8µM*
CCCCc1nc2c(c3c1C[C@H](C)OC3)CN(S(=O)(=O)c1ccccc1C(=O)OC)CC2,.,.,.,-0.1%[11.5 µM]
Cc1cc(C(=O)Nc2ccc(OCc3ccccc3)cc2)c(C)o1,?,-3.0%,-19.8%,7.94µM*
Cc1ccc2nc(-c3cccc(N)c3)[nH]c2c1,?,-3.0%,-15.2%,15.8µM*
COC(=O)c1cc(OC)c(OC)cc1NC(=O)c1ccco1,-12.8%,0.0%,11.7%,-2.3%
O=C(CCS(=O)(=O)Cc1ccccc1)N1CCN(c2ccc([N+](=O)[O-])cc2)CC1,-1.8%,25.1µM*,-0.3%,1.8%
COc1ccc(C2=CC(c3ccco3)n3ncnc3N2)cc1 (stereo not drawn),-16.7%,10µM*,-17.3%,-4.0%
Cc1c(NC(=O)CN(c2ccc(F)cc2)S(=O)(=O)c2ccccc2)c(=O)n(-c2ccccc2)n1C,-6.0%,10µM*,1.9%,-7.4%
COc1cc(NS(=O)(=O)c2ccc(NC(=S)NC(=O)C(C)(C)C)cc2)nc(OC)n1,0.8%,-30.9%,-4.1%,-5.5%
CC(CCc1ccccc1)NS(=O)(=O)c1ccccc1 (stereo not drawn),3.2%,1.3%,-7.5%,2.1%
OCCCc1nc2n(n1)C(c1ccccc1)C=C(c1ccc(F)cc1)N2 (stereo not drawn),-13.0%,20µM*,-16.5%,6.2%
CCNC(=O)C1(C)CCN(C(=O)c2cccc(C#N)c2)C1 (stereo not drawn),5.7%,.,2.4%,.
COC(=O)C1=C(C(=O)OC)[C@@H]2N(Cc3ccccc3)c3ccccc3[C@@]23C[C@@H](C(=O)OC)N(S(=O)(=O)c2ccc(Br)cc2)C3=N1,.,.,.,-3.6%[11.5 µM]
Clc1ccc(C2=CC(c3ccco3)n3ncnc3N2)cc1 (stereo not drawn),-22.3%,50.1µM*,-5.9%,-1.3%
C=CCNC(=O)c1c(N)n(Cc2ccco2)c2nc3ccccc3nc12,-4.7%,44.7µM*,?,-1.8%
CCC(=O)N1CCN(c2ccccc2NC(=S)NC(=O)c2cccc([N+](=O)[O-])c2)CC1,-3.3%,-28.3%,-6.8%,-2.4%
Cc1cccc(C(=O)Nc2ccccc2OCc2cc(=O)n3c(C)csc3n2)c1,.,0.0%,1.3%,.
O=C(Nc1ccccc1Cl)c1cc(C2CCCN(C(=O)c3cccc(O)c3)C2)on1 (stereo not drawn),11.0%,.,-5.8%,.
COC(=O)C1=C(C(=O)OC)[C@@H]2N(C)c3ccc(OC)cc3[C@@]23C[C@@H](C(=O)OC)N(S(=O)(=O)c2ccc(C)cc2)C3=N1,.,.,.,-2.3%[11.5 µM]
O=C(CCOc1ccccc1)N(Cc1cccnc1)c1nc2c(Cl)cccc2s1,.,1.12µM*,-15.1%[15.4 µM],.
Fc1ccc(NC(=S)Nc2cccnc2)c(F)c1F,9.6%,14.1µM*,-2.8%,0.9%
N#Cc1nccnc1S(=O)(=O)c1cccs1,-10.1%,0.1µM*,11.4%,17.0%
Cc1ccc2c(c1)C(=O)[C@@]1(O)CCN(c3ccccc3)C1=N2,.,.,3.6%,.
Cc1ccc(NC2=NCC(=O)N2C2CCCC2)c(C)c1,-7.8%,22.4µM*,1.2%,1.9%
CCN1CCN(C(c2ccccc2Cl)c2c(O)cc(C)n(CCOC)c2=O)CC1 (stereo not drawn),.,3.55µM*,9.4%,.
